High-throughput results as filed in PubChem.
Sampled rows, rich in hits. Any-hit rate of the full collection: about 18%.
RORg inh = ROR gamma (mouse) transcription inhibition; P51450; Drosophila S2 Gal4-RORgamma UAS-luciferase reporter, 20 h; Potency, µM (highest dose often 53.6 µM), inactives show top-dose activity change, negative = inhibition, most hits filed as inhibitors; 310,000 tested, 5.4% active; further: potency means the concentration at half of the fitted maximal effect; nearly all actives have a fitted effect of over 60% in size
Target sequence (P51450 whole entry, looked up, the tested form may be a part): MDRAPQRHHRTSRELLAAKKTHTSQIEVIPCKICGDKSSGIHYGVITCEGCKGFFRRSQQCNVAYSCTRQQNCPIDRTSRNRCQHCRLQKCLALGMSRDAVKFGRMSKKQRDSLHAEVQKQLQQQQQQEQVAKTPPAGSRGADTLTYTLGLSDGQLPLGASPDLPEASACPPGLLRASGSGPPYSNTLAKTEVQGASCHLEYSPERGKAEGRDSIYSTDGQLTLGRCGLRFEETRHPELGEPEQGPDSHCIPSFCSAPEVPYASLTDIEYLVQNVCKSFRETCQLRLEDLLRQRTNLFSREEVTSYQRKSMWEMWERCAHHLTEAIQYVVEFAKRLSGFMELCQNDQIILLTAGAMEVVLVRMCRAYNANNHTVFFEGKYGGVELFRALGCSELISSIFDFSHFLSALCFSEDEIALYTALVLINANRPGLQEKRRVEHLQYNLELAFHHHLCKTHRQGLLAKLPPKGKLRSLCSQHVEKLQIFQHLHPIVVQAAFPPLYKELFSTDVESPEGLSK
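Luciferase reporter read in Schneider cells carrying Gal4-RORγ (mouse) and UAS-Photinus luciferase; cells given compound 1 h before 700 uM copper sulfate induction, then incubated 20 h at ambient temperature.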
DT40 TDP1 CPT = growth inhibition of DT40 Tdp1-/-;hTDP1 cells with camptothecin (screen for TDP1 inhibitors). chicken DT40 Tdp1-/-;hTDP1 cells + 20 nM CPT, ATP luminescence, 48 h. Potency, µM (titrated, usually from 46.2 µM), for the others: at the highest dose activity change, negative = growth inhibition, hits mostly inhibitors. 420,000 tested, 12% active. AID 686979; further: potency means the concentration at half of the fitted maximal effect; nearly all actives have a fitted effect of over 55% in size
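Chicken DT40 Tdp1-/- cells complemented with human TDP1, 400 cells/well, exposed to compounds plus 20 nM camptothecin for at least 48 h at 37 C; viability read as ATP content by CellTiter-Glo luminescence.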
TDP1 cell noCPT = qHTS for Inhibitors of human tyrosyl-DNA phosphodiesterase 1 (TDP1): qHTS in cells in absence of CPT | DT40 Tdp1-/- hTDP1 cells, no CPT, ATP luminescence, 48 h | Potency, µM (top dose mostly 46.2 µM), without a hit: at the highest dose activity change, negative = growth inhibition, most hits filed as inhibitors | 420,000 tested, 15% active | AID 686978, 2013; further: potency means the concentration at half of the fitted maximal effect; nearly all actives have a fitted effect of over 55% in size
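Cells were dispensed at 400 per well, compounds added by pin tool, plates incubated ≥48 hr at 37 °C, then CellTiter-Glo added for 30 min at room temperature before luminescence reading. Line: DT40 Tdp1-/- complemented with hTDP1; camptothecin omitted.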
LDHA inh = LDHA (human) enzyme inhibition. AID 1347041. 480,000 tested, 0.15% active. activity change, % (values are at about 110 or 230 µM). P00338. purified LDHA, NADH/diaphorase-resazurin fluorescence; stronger effect = lower value; in the data active means activity change below about -30%; inconclusive means mostly about -25% to -30%;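 further: plate controls were DMSO wells for no effect and wells without enzyme for full effect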
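Resorufin fluorescence (ex540/em590), read at 0 and 20 min after diaphorase/resazurin addition, reports the NADH left after a 5 min room-temperature reaction of 2 nM human LDH5 with 0.06 mM NADH and 0.2 mM pyruvate.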
IL-1B inflam inh = inflammasome signaling inhibition, IL-1 beta readout; activity change, % at 57.5 µM; 360,000 tested, 4.7% active; THP-1 LPS/ATP IL-1B secretion, AlphaLISA, 16 h; stronger effect = lower value; in the data active means activity change below about -50%; inconclusive means mostly about -30% to -49%
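Secreted IL-1B measured by AlphaLISA bead assay after 16 h compound exposure of THP-1 cells; compounds (final up to 57.5 uM) added 1 h before LPS (250 ng/mL) and ATP (1.25 mM) stimulation; lower signal means less secretion.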
Gal4-VP16 FLuc = Gal4-VP16 reporter inhibition counter-screen. Drosophila S2 Gal4-VP16 UAS-luciferase, luminescence, 20 h. Potency, µM (series often up to 53.6 µM), without a hit: top-dose activity, negative = inhibition, actives largely listed as inhibitors. 310,000 tested, 3.5% active. AID 2546;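 further: Gal4-VP16 expression switched on by copper sulfate through the metallothionein promoter; potency means the concentration at half of the fitted maximal effect; nearly all actives have a fitted effect of over 50% in size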
* hit, by the source's call; i = inactive; ? = inconclusive; / = no result given. Unless noted, the call rests on the fitted dose curve; in most records, active means well fitted curve in the direction sought with a large enough effect; inconclusive means small, poorly fitted or top-dose-only effect, or another doubt; inactive means no such curve, though single readings can be large; an effect the other way counts as inactive or inconclusive. Unless noted, on the % scale 0 is the no-effect control and ±100 the full control effect.

SMILES | RORg inh | DT40 TDP1 CPT | TDP1 cell noCPT | LDHA inh | IL-1B inflam inh | Gal4-VP16 FLuc
O=C(NC(c1ccc(F)cc1)c1ccc2ccccc2n1)C1CCN(Cc2ccc(Oc3ccccc3)cc2)CC1 (configuration not stated) | / | ? | ? | -3 | -75* | /
CN(CC(=O)Nc1ccc(Cl)c(C(F)(F)F)c1)C(=O)c1ccc2c(c1)NC(=O)CS2 | / | ? | 23µM* | -1 | -24 | /
O=C(NCCN1CCOCC1)c1nn2c(C(F)(F)F)cc(-c3ccco3)nc2c1Br | / | / | / | 17 | / | /
Cn1c(SCC(=O)NCc2ccc3c(c2)OCO3)nnc1-c1ccco1 | / | / | / | 5 | / | /
Cc1ncc2c(c1CNC(=O)c1ccccc1F)CCN(C(=O)c1ccc3c(c1)OCCO3)C2 | / | 0.058µM* | 0.13µM* | / | / | /
CC1=C(C(=O)OC2CCCCCCC2)C(c2cccc(O)c2)NC(=O)N1 (configuration not stated) | ? | ? | ? | 1 | -19 | -24%
O=C(CSc1nc(-c2ccccc2)c(-c2ccccc2)[nH]1)NCc1ccco1 | 10µM* | ? | ? | -9 | -13 | ?
CCn1c(CSc2nnc(C3CC3)n2C2CC2)nc2cc(S(=O)(=O)N(C)C)ccc21 | / | / | / | 3 | / | /
CC(C)Cc1c2c([nH]c(=S)c1C#N)CCCC2 | 6.3µM* | -6% | ? | -5 | 18 | ?
CN(C)C(=O)CNS(=O)(=O)c1ccc(F)c(Cl)c1 | / | / | / | -21 | / | /
COc1ccc(NC(=O)[C@@H]2CCCN2S(=O)(=O)c2ccc(Cl)cc2)cc1 | / | ? | ? | -2 | -3 | /
O=C(Nc1nnc2n1CCS2)c1ccc(Br)o1 | 3.5µM* | -8% | -1% | -1 | 0 | 7.1µM*
O=C(NCc1nnc(SCC(=O)N2CCCC2)o1)c1ccc(F)cc1 | 3% | 8% | 18% | -6 | i | -1%
COc1ccc(CCNC(=O)Cn2c(-c3ccc(F)cc3)cc(C(C)=O)c2C)cc1OC | / | 26µM* | 21µM* | -7 | / | /
CCOc1ccccc1CNCc1ccc(C(=O)O)cc1 | -4% | -2% | -11% | -11 | -4 | -2%
Cc1ccc(-c2cc(C(=O)O)c3ccc(Br)cc3n2)cc1 | / | / | / | 1 | / | /
C=CCc1ccccc1OCC(O)CN1CCN(c2ccc(OC)cc2)CC1 (configuration not stated) | 0% | 16µM* | ? | 6 | -22 | -10%
COc1cc(C(=O)N(C)CCOc2ccccc2)ccc1OCC(=O)Nc1cccc(C(F)(F)F)c1 | / | 26µM* | 16µM* | -2 | -73* | /
O=C(O)CCn1c(=O)c2cccn2c2cccnc21 | / | -7% | 0% | -7 | / | /
